Assay results: PubChem BioAssay AID623870 (Broad Institute, 2012)
Among all 390,000 compounds or so, about 2,600 (0.67%) were called active.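 How the source made its calls: active means mean inhibition of replicates at least 50% and at least half of replicates each reaching 50%; inconclusive means half or more replicates reach 50% but mean below 50%; inactive means the rest.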 Only a selection was taken, and actives are over-represented in it overall.

Each molecule was assayed against Transforming acidic coiled-coil-containing protein 3 (Homo sapiens) (UniProt Q9Y6A5) (assay: inhibitors of ARNT PAS-B binding to TACC3 – biochemical, AlphaScreen, single concentration, primary screen (AID 623870;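 further: 0% = complete ARNT plus TACC3 wells and 100% = ARNT alone without TACC3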)). Conditions: AlphaScreen His-ARNT PAS-B/GST-TACC3 binding, luminescence; at 9.99 µM; hits give high values; TACC3 fragment carries E629A point mutation.

inhibition, inactive:
CNC[C@H]1Oc2cc(C#Cc3ccccc3)ccc2S(=O)(=O)N([C@@H](C)CO)C[C@@H]1C 21.9%
Cc1nn(C)cc1/C=C1\CCC/C(=C\c2cn(C)nc2C)C1=O 2.65%
CCCC(=O)Nc1ccc2c(c1)OC[C@H](C)N(C(=O)C1CCCC1)C[C@@H](C)[C@H](OC)CN(C)C2=O -5.43%
Cc1cc(C(=O)Nc2ccc3c(c2)C(=O)N(C)[C@@H]2CC[C@H](CC(=O)NC4CCCC4)O[C@@H]2CO3)no1 -1.61%
C[C@H](CO)N1C[C@H](C)[C@H](CN(C)CC2CC2)OCCCC[C@H](C)Oc2ccc(NS(=O)(=O)c3cccs3)cc2C1=O -8.86%
CC(C)c1ccc(Cc2nnc(NCCCO)[nH]c2=O)cc1 -6.28%
O=S(=O)(c1ccc(F)cc1)N1CCCCN2[C@H](CO)[C@@H](c3ccc(C#CC4CCCC4)cc3)[C@H]2C1 5.01%
CC1(c2ccc(Cl)cc2Cl)NC(=O)N(CC(=O)Nc2cccnc2Cl)C1=O (configuration not stated) 0.909%
C[C@H](CO)N1C[C@H](C)[C@H](CN(C)C(=O)c2cnccn2)Oc2cc(C3=CCCC3)ccc2S1(=O)=O 1.21%
CO[C@H]1O[C@H](CO)[C@@H](OC(=O)Nc2ccccc2-c2ccccc2)[C@H](OC(=O)Nc2ccccc2)[C@H]1OC(=O)Nc1ccccc1 0.749%
C[C@H](CO)N1C[C@H](C)[C@@H](CN(C)Cc2ccc(-c3ccccc3)cc2)Oc2ccc(NC(=O)CCCN(C)C)cc2CC1=O 31.9%
Cc1cccc(-c2ccc([C@@H]3[C@@H](CO)N4CCCCN(S(=O)(=O)c5cccs5)C[C@H]34)cc2)c1 14.3%
Clc1ccc(-c2cc(COc3ccccc3)no2)cc1Cl 1.19%
CC(C)CN(C(=O)COC(=O)c1ccc2ccccc2c1)c1c(N)n(Cc2ccccc2)c(=O)[nH]c1=O -0.235%
O=C(NCCCn1ccnc1)c1cc(Br)c(Br)s1 15.4%
C[C@H](CO)N1C[C@H](C)[C@@H](CN(C)C)Oc2cc(C#Cc3ccccc3)ccc2S1(=O)=O 8.14%
Cn1c(=NC(=O)c2ccc3c(c2)OCCO3)sc2cc(S(C)(=O)=O)ccc21 -1.86%
Cc1cccc(NC(=S)N(CCN(C)C)C(C)c2ccco2)c1 (configuration not stated) -28.1%
COCC(=O)N1C[C@H]2[C@@H](c3ccccc31)[C@@H](CO)N2Cc1ccccc1 4.41%
COc1ccccc1C#Cc1ccc([C@@H]2[C@H](CO)N3CCCCN(CCC(F)(F)F)C[C@@H]23)cc1 26%
O=C(NCCCn1ccnc1)c1cc(-c2ccccc2)on1 1.74%
CCCNC(=O)C[C@@H]1CC[C@H]2[C@H](COc3ccc(NC(=O)CCC)cc3C(=O)N2C)O1 -12.3%
O=C(C[C@@H]1C[C@@H]2c3cc(NC(=O)CC4CC4)ccc3O[C@@H]2[C@@H](CO)O1)NCCN1CCCCC1 -1.06%
Cc1c(NC(=O)C(=O)N/N=C/c2cccs2)c(=O)n(-c2ccccc2)n1C 4.89%
CN(C)c1ccc2c(c1)[C@H]1C[C@H](CC(=O)O)O[C@H](CO)[C@H]1O2 22.1%
Cc1cc(C(=O)Nc2ccc3c(c2)C(=O)N(C)[C@@H]2CC[C@@H](CC(=O)NC4CCCC4)O[C@@H]2CO3)no1 -5.47%
O=C(C[C@@H]1C[C@H]2c3cc(NC(=O)Nc4ccccc4F)ccc3O[C@H]2[C@@H](CO)O1)NCc1ccncc1 -5.98%
CCCC#Cc1ccc2c(c1)O[C@@H](CN(C)S(=O)(=O)c1cccc(OC)c1)[C@H](C)CN([C@@H](C)CO)S2(=O)=O 4.74%
O=C(NNC1=NCCC1)c1cccc(S(=O)(=O)N2CCCCC2)c1 30.6%
COc1cccc(C(=O)Nc2ccc3c(c2)C(=O)N(C)[C@@H]2CC[C@H](CC(=O)NCC4CC4)O[C@@H]2CO3)c1 -14.2%
C[C@@H]1CN([C@@H](C)CO)C(=O)c2cc(-c3cncnc3)cnc2O[C@@H]1CN(C)C(=O)c1ccccc1F -2.75%
N#CC1=C(N)Oc2c(sc3ccccc23)C1c1ccco1 (configuration not stated) 34.5%

inhibition, active:
Cc1nc2ccccc2nc1N/N=C/c1ccc(O)cc1O 69.6%
COc1ccc(CC(=O)N/N=C(\C)c2ccccn2)cc1 65.8%
COc1ccccc1Nc1nc(N)nc(CN(C)C2CCCCC2)n1 54%
CCOc1cccc(/C=N/N2C(=O)CSC2=S)c1O 59.8%
Cc1ccc(NC(=O)CNCc2ccccn2)cc1S(=O)(=O)N(C)C 71%
O=C(NC1=CC(=O)c2ccccc2C1=O)c1ccccc1 2.4%
O=C(N/N=C/c1cccc2cccnc12)[C@H]1C[C@@H]1c1ccccc1 73.3%
O=C(N[C@@H]1CC[C@H](CCn2cc(-c3ccccn3)nn2)O[C@@H]1CO)c1ccccc1 87.5%
CCOc1ccc(-n2c(O)c(/C=N/Nc3nnc(C)c(=O)[nH]3)c3ccccc3c2=O)cc1 66.5%
CCc1nnc(NS(=O)(=O)c2ccc(N=Cc3c(C)[nH]n(-c4ccc(C)cc4)c3=O)cc2)s1 45.6%
